Screening results (PubChem)
Shiga inhibitor: inhibitors of Shiga toxin in Vero cells | 290,000 tested, 9.2% active | Vero cells, Shiga toxin protein synthesis inhibition reporter | inhibition, % at 38.7 µM | AID 2315; in the data active = inhibition mostly above about 28%, no sharp cut-off; inactive = mostly below about 43%
Marburg entry inh: blocks Marburg virus binding to or entry into cells | Marburg virus pseudotyped entry inhibition, cell reporter | 300,000 tested, 1.8% active | Potency, µM (titrated, usually from 37.8 µM), hits mostly inhibitors; calls by dose curve; tested in HEK293 cells
Lassa entry inh: Lassa virus entry inhibition | Potency, µM (titrated, usually from 37.9 µM), most hits filed as inhibitors | 300,000 tested, 1.2% active | Lassa virus pseudotype entry inhibition, cell reporter; calls by dose curve; tested in HEK293 cells; also: nearly all actives have a fitted effect of over 50% in size
CHX counter: affects cycloheximide protein synthesis inhibition readout, counter-screen; 300,000 tested, 12% active; cell reporter, cycloheximide protein synthesis inhibition counterscreen; max response, %; in the data active = max response mostly above about 13%, no sharp cut-off; inactive = mostly below about 14%; also: read at 38.3 µM for the half of the compounds with a filed dose
Hits are given with their value; – = inactive; ? = inconclusive; · = no result shown; + = active, no number; ! = a repeat was not active. Compounds with a hit are over-represented: about 12% of the library has one in this group of screens.

SMILES	Shiga inhibitor	Marburg entry inh	Lassa entry inh	CHX counter
COc1ccc(CNC(=O)N2CCN(C(=O)c3ccccc3)CC2)cc1	·	?	–	·
Fc1cccc(Cl)c1CSc1ccc(-c2cccnc2)nn1	143	·	·	36
CC(C)C(=O)Nc1cccc(C(=O)Nc2nncs2)c1	–	–	–	–
CCCCC(=O)Nc1cnc(NC(=O)c2cccs2)cc1C	·	·	·	31
OCCNc1ncnc2c1ncn2Cc1ccccc1	–	–	–	–
O=C(NCCc1ccccc1)c1ccc(Br)o1	83	·	·	46
CCCCOc1ccc(C(=O)C(CN2CCOCC2)c2ccccc2)cc1 (stereo not drawn)	–	?	?	–
CNS(=O)(=O)c1cccc(C(=O)OCC(=O)Nc2sc3c(c2C#N)CCCCC3)c1	44	–	–	26
CCOc1cc(S(=O)(=O)NCc2ccco2)c(OCC)cc1-n1cnnn1	76	–	–	34
O=C(Nc1nnc(C2CCCCC2)s1)c1cccs1	–	?	?	28.4
CCN(CC)CCN(C(=O)c1cc2ccccc2cc1OC)c1nc2ccc(F)cc2s1	–	5.6µM	–	–
COCCNC(=O)/C(C#N)=C/c1ccc(N2CCOCC2)o1	–	–	–	–
O=C(Nc1cnn(Cc2ccc(F)cc2)c1)c1cnccn1	–	–	–	17.0
O=C(Nc1nc(-c2cc(Cl)sc2Cl)cs1)c1ccc(Br)s1	–	?	?	–
NC(=O)c1ccc(C(=O)N/N=C(/Cc2ccccc2)c2ccccc2)cc1	–	–	–	26
CCn1cnc2c(Nc3cccc(Cl)c3)nc(N[C@@H]3CCCC[C@H]3N)nc21	·	6.3µM	·	·
Cc1ccc(/C(C#N)=C\c2ccc(N3CCOCC3)o2)cc1	133	?	–	88
CCOc1ccc(CC(=O)NNC(=S)NC)cc1Br	–	?	–	–
C=C(CCN1C=C(C(=O)OCC)C(c2ccccc2)NC1=O)c1ccccc1 (stereo not drawn)	·	–	·	·
CCOc1ccccc1Nc1ccnc2cc(Cl)ccc12	–	?	10µM	–
Cc1ccc(NC(=O)Cn2nnc3ccccc3c2=O)cc1	–	–	–	32
CCOC(=O)c1[nH]c2cc3c(cc2c1NC(=O)CN1CCN(CCO)CC1)OCO3	–	–	–	–
COc1ccc(OC(=O)c2cccc([N+](=O)[O-])c2)c(C(=O)/C=C/c2cccs2)c1	–	–	–	19
O=C(O)c1ccc2nc(-c3ccccc3)c(-c3ccccc3)nc2c1	65	–	?	56
Cc1ccc(NC(=S)c2nc3ccccc3[nH]2)c(C)c1	97	?	?	51
SMILES	Shiga inhibitor	Marburg entry inh	Lassa entry inh	CHX counter
Cc1cccc(NC(=S)NCc2ccc(F)cc2)c1	–	–	?	–
CCOc1ccc(/C=C2\SC(=S)NC2=O)cc1OC	40.8	–	–	14.4
CC1CC(C)CN(C(=O)CSC2=Nc3ccccc3C3=NC(Cc4c[nH]c5ccccc45)C(=O)N23)C1 (stereo not drawn)	–	?	2.59µM	–
C[C@@H]1[C@@H](c2ccccc2)Oc2c(Cl)cccc2S(=O)(=O)N1Cc1cccc(F)c1	·	·	–	·
Nc1ncnc2c1ncn2[C@@H]1O[C@H](CNS(=O)(=O)c2cc3ccccc3s2)[C@@H](O)[C@H]1O	·	–	·	·
Oc1ccc(NCc2cccs2)cc1	–	?	?	24
COc1cccc(C2CC(=O)N(c3ccc(F)cc3)C3=C2C(=O)OC3)c1OC (stereo not drawn)	·	–	–	·
Cc1ccc(NC(=O)COC(=O)c2ccco2)cc1C	·	–	–	·
O=C(c1cccc(NS(=O)(=O)c2ccccc2)c1)N1CCCCC1	·	–	–	·
Cc1ccccc1N1CCN(C2=NC(=O)/C(=C\c3cccs3)S2)CC1	104.0	–	–	77.6
O=C1CC(c2ccc(F)cc2)Sc2nc(-c3ccccc3)c(-c3ccccc3)n21 (stereo not drawn)	–	–	–	–
COc1ccc(-c2cc(=O)c3cc(O)ccc3o2)cc1	62.0	·	·	53.2
CN(C)/C=C1\N=C(c2ccc(Cl)cc2Cl)OC1=O	–	?	–	21
CCCCCCc1ccc(-c2ncc(N)cn2)cc1	121.9	–	–	59.7
Cc1ccc2[nH]c(-c3ccc(F)cc3F)cc(=O)c2c1	+	·	·	32
COc1ccc(-c2noc(CCCC(=O)Nc3ccc(C(N)=O)cc3)n2)cc1OC	–	–	–	–
C/C(=N\Nc1nc(C(C)(C)C)cs1)c1ccccc1	134.5	·	·	57.3
Cc1cc2c(cc1S(=O)(=O)NCc1ccc(F)cc1)n(C)c(=O)c(=O)n2C	·	·	–	·
O=C(Nc1cccc(O)c1)c1ccc(Br)cc1	69	–	–	45
O=C(COC(=O)CCc1ccc(S(=O)(=O)N2CCOCC2)cc1)Nc1ccc(Cl)cn1	–	0.79µM!	–	–
COCCN1CCN(C(=O)c2cc(COc3ccc(Cl)cc3OC)on2)CC1	94.3	?	–	58.4
O=C(COC(=O)c1ccc(O)cc1)Nc1ccc2c(c1)OCO2	·	?	–	·
COc1ccc2c3c(c(=O)oc2c1)C1O[C@](c2ccsc2)(Cc2ccccc21)O3	–	·	·	–
Cc1ccc(SCCN2CCC(C)CCC2=O)cc1 (stereo not drawn)	37.6	·	·	29.2
Cc1ccc(O)c(-c2cc(-c3cccc(Br)c3)n[nH]2)c1	98	?	–	45
SMILES	Shiga inhibitor	Marburg entry inh	Lassa entry inh	CHX counter
CCCC1(c2ccsc2)NC(=O)NC1=O (stereo not drawn)	·	–	–	·
CCOC(=O)N1CCN(C(=O)c2ccc3nc(N4CCC(C)CC4)sc3c2)CC1	42	–	–	24
O=C(NCCSCc1ccco1)Nc1cccc(Cl)c1	39.6	–	–	37.0
O=C(O)CC1c2ccccc2CCN1S(=O)(=O)c1cccs1 (stereo not drawn)	·	–	–	·
Cc1ccc(CNC(=S)Nc2ccc(NS(=O)(=O)c3ccc(C)cc3)cc2)cc1	–	?	?	–
O=C(CCN1C(=O)/C(=C/C=C/c2ccccc2)SC1=S)Nc1cccnc1	86	?	–	47
CC(=O)Nc1ccc(SCC(=O)Nc2cc(C(C)(C)C)nn2-c2ccccc2)cc1	–	?	–	–
O=c1c2ccccc2ncn1-c1ccc2c(c1)OCCO2	64.7	–	–	31.6
Clc1ccc(Sc2cc(Cl)c(Cl)cc2Cl)cc1	–	·	·	–
CCn1cc(Br)c(-c2nc3ccccc3c(=O)n2N)n1	75	–	–	27
Cc1ccc2oc(C(=O)N3CCC(O)(c4ccccc4)CC3)c(C)c2c1	–	·	·	11.5
CC(C)CCn1c2ccccc2c2cc(CC(N)=O)ccc21	–	?	–	–
O=C(COc1ccccc1)Nc1nnc(-c2ccccc2Cl)o1	·	–	–	·
CC(C)(C)c1cc(C(=O)N/N=C/c2cc3c(cc2Br)OCO3)n[nH]1	–	·	·	–
CC(=O)N1CCN(C2=NC(=O)/C(=C\c3cccs3)S2)CC1	–	–	–	–
O=C(O/N=C1\CCS(=O)(=O)c2sccc21)c1ccccc1	–	–	–	–
Cc1ccc(/C=C/c2onc(C)c2S(=O)(=O)N2CCC(C(=O)Nc3ccc(C)c(N(C)C)c3)CC2)cc1	·	·	–	·
Nc1ccccc1C(=O)OCC(=O)N1CCc2ccccc21	79.1	?	–	39.0
CCCn1c(=O)c2ccccc2n2c(SCCOc3ccc(Cl)cc3)nnc12	70	–	–	–
O=CN1CC(=O)N(c2ccccc2)c2c([nH]c3ccccc23)C1	–	–	–	–
Cc1cc(C(=O)CSc2nc3ccccc3[nH]2)c(C)n1Cc1ccco1	78	?	4µM	84
